Results on 40 compounds are retold here after PubChem BioAssay AID602365 (National Center for Advancing Translational Sciences (NCATS), 2012).

Records with an inconclusive call do not appear. Unmarked numbers belong to inactive results. The source made the active and inactive calls. Calls follow the shape of the dose curve; as a rule, active = well fitted inhibition curve with a large enough effect; inconclusive = small, poorly fitted or top-dose-only effect; inactive = flat fitted curve, though single readings scatter.

Sequence of Luciferin 4-monooxygenase (Photinus pyralis) (P08659 whole entry, looked up): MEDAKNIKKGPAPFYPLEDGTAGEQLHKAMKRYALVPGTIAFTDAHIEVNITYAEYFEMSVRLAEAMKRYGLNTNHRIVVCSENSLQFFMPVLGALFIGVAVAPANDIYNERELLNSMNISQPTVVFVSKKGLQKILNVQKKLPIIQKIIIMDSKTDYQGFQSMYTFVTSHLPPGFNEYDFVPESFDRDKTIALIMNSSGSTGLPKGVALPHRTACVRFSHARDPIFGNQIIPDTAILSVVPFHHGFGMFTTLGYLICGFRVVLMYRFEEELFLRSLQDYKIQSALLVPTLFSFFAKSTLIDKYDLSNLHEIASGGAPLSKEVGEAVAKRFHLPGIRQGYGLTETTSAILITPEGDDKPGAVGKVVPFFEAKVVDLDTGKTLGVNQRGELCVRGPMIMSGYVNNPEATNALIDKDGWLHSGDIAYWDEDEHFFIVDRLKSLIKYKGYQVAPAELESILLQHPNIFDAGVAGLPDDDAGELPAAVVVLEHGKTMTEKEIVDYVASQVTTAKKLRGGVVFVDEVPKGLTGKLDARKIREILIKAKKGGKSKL

This test concerns the target Luciferin 4-monooxygenase (Photinus pyralis) (UniProt P08659). Briefly: FLuc inhibitory activity for the follow-up compounds in a biochemical assay with 1mM D-luciferin. The following applies: purified FLuc, luminescence; series mostly up to 57.5 µM; activity change, negative = inhibition: at the top concentration. From the text:
NCGC Assay Overview: Firefly (Photinus pyralis) luciferase is one of the most commonly used transcriptional reporters. It is considered one of the more dynamically responsive reporters - that is, responsive to changes in reporter transcription - as it requires no post-translational modifications and is enzymatically active directly after protein synthesis (Wood, 1998). With no endogenous expression in mammalian cells and without the requirement of external excitation, it offers very little background signal, thus generally providing excellent signal to background for most assays. Previous profiling work to determine the prevalence of compounds that affect FLuc enzymatic activity (PubChem AID 411) identified that ~3% of the MLSMR library (then at ~72K) inhibited FLuc. […] Of the compounds identified in this profile that inhibited FLuc, 151 compounds were selected for further analysis, in an effort to better understand their mode of inhibiting FLuc. The assay described here was to determine the activity of the compounds in a FLuc assay that contained a KM concentration of ATP and a high concentration (1mM) of D-luciferin.
NCGC Assay Protocol Summary: Reagents: 50mM Tris acetate, pH 7.5; 10mM Mg acetate; 1mM D-luciferin (Sigma #L9504); 10uM ATP; 0.01% Tween-20; 0.05% BSA; 10nM P. pyralis luciferase (Sigma #L9506) Control compounds used were two known firefly luciferase inhibitors (3-(5-(3-chlorophenyl)-1,2,4-oxadiazol-3-yl)benzoic acid and 5-(2-fluorophenyl)-3-phenyl-1,2,4-oxadiazole), and DMSO. Three microliters containing firefly luciferase substrates in buffer (final concentrations: 50mM Tris acetate, pH 7.5, 10mM Mg acetate, 0.01% Tween-20, 0.05% BSA, 1mM D-luciferin, 10uM ATP) are dispensed into each well of a Greiner white, solid-bottom 1536-well format plate using a flying reagent dispenser (FRD). These assay plates were then treated with 23nL of compound or DMSO using a Kalypsys pin tool, which allows for delivery of a 12-point intraplate titration of each compound to the assay plate (quantitative HTS), with a final compound concentrations ranging from approximately ~60uM to 0.3nM. One microliter of firefly luciferase in […] Tris-acetate buffer was then delivered by FRD to each well for a final enzyme concentration of 10nM. Luciferase activity was then measured using a ViewLux CCD imager (PerkinElmer), with an average exposure time of 2-30 seconds (2X binning, medium/high gain).
On to `CCn1c(C)nc2cc(-c3nc4n(n3)Cc3ccccc3-4)ccc21`, for which the Potency is 0.163 µM (active).

`CC(C)c1ccc(C(=O)Nc2ccc(-c3nc4ccccc4s3)c(Cl)c2)cc1`: the “activity change, negative = inhibition” value is -7.4%.

In the case of `Cc1ccc(C(=O)Nc2cccc(C(=O)O)c2)cc1S(=O)(=O)N1CCCCC1`, the Potency is 4.11 µM (active).

Regarding `O=C(Cc1ccc(Cl)cc1)Nc1cccc(C(=O)Nc2ccccc2C(=O)O)c1`, the Potency was 36.6 µM (active).

For `CCCOc1cccc(C(=O)Nc2ccc(-c3nc4ccccc4s3)c(Cl)c2)c1`, the “activity change, negative = inhibition” value was -4.48%.

Consider `O=C(Nc1ccccc1C(=O)Nc1ccccc1C(=O)O)c1ccccc1`, for which the Potency was 20.6 µM (active).

Regarding `COc1ccc2nc(NC(=O)Cc3cccs3)sc2c1`, the Potency is 13 µM (active).

For the compound `O=C(Nc1ccccc1C(=O)O)c1ccc(NC(=O)C2CC2)cc1`, the Potency was 4.11 µM (active).

With `Nc1ccc(C(=O)Nc2ccccc2C(=O)O)cc1`, the Potency is 20.6 µM (active).

Take `O=S(=O)(c1ccc(-c2nc3ccccc3s2)cc1)N1CCCC1`: the “activity change, negative = inhibition” value was -18.8%.

Turning to `COc1ccc(-c2cccc(C(=O)Nc3cccc(C(=O)O)c3)c2)cc1`, the Potency was 18.3 µM (active).

On to `Oc1ccc(-c2nc3ccccc3s2)c(O)c1`, for which the Potency was 16.3 µM (active).

As to `CCOc1ccc2nc(NC(=O)c3cc([N+](=O)[O-])ccc3N3CCOCC3)sc2c1`, the “activity change, negative = inhibition” value is 0%.

For `Cc1ccc2nc(-c3ccc(NC(=O)CN4CCN(C(=O)c5ccco5)CC4)cc3)sc2c1`, the Potency is 14.6 µM (active).

With `CN(C)c1cccc(C(=O)Nc2ccc(-c3nc4ccccc4s3)cc2)c1`, the Potency is 18.3 µM (active).

Regarding `COc1ccc2nc(NC(=O)CCc3nc(-c4ccccc4F)no3)sc2c1`, the “activity change, negative = inhibition” value is -3.48%.

On to `CC(=O)Oc1ccc(C(=O)Nc2ccccc2C(=O)Nc2cccc(C(=O)O)c2)cc1`, for which the Potency was 16.3 µM (active).

In the case of `O=C(Nc1ccccc1C(=O)O)c1cc(S(=O)(=O)Nc2cccc(F)c2)ccc1Cl`, the “activity change, negative = inhibition” value is -13.3%.

Take `O=C(Nc1ccc(-c2nc3ccccc3s2)cc1)C1=COCCO1`: the Potency was 0.366 µM (active).

`COc1ccc(C(=O)Nc2cccc(C(=O)O)c2)cc1S(=O)(=O)N1CCCC1`: the “activity change, negative = inhibition” value was -20.1%.

Consider `COc1ccc(NS(=O)(=O)c2cccc(C(=O)Nc3ccccc3C(=O)O)c2)cc1`, for which the “activity change, negative = inhibition” value was -13.9%.

Regarding `O=C(Nc1ccccc1C(=O)O)c1ccc(Cl)c(S(=O)(=O)N2CCOCC2)c1`, the Potency was 18.3 µM (active).

Turning to `O=C(O)c1cccc(NC(=O)c2ccc(Cl)c(S(=O)(=O)N3CCCCCC3)c2)c1`, the Potency is 3.26 µM (active).

For the compound `COc1ccc2nc(NC(=O)c3ccc([N+](=O)[O-])o3)sc2c1`, the Potency was 5.8 µM (active).

Consider `Nc1ccc2nc(-c3ccc(O)cc3)sc2c1`, for which the Potency was 1.3 µM (active).

As to `Cc1ccc2sc(-c3ccc(NC(=O)c4cc(-n5cnnc5)ccc4Cl)cc3)nc2c1`, the Potency is 18.3 µM (active).

As for `Cc1ccc(C(=O)O/N=C(\N)c2ccccn2)cc1`, the Potency was 0.183 µM (active).

On to `Nc1ccccc1-c1nc2ccccc2s1`, for which the Potency is 18.3 µM (active).

As for `COc1ccccc1C(=O)Nc1ccc(C(=O)O)cc1`, the “activity change, negative = inhibition” value was -21.2%.

As to `O=C(Nc1ccccc1C(=O)O)c1cccc(NC(=O)c2ccc(Br)o2)c1`, the Potency is 20.6 µM (active).

In the case of `O=C(Nc1ccccc1C(=O)O)c1ccccc1`, the “activity change, negative = inhibition” value was -19.5%.

Consider `COc1ccc(C(=O)Nc2nc3ccc(OC)cc3s2)cc1`, for which the Potency is 5.17 µM (active).

With `COc1c(C)cccc1C(=O)Nc1ccc(-c2nc3ccccc3s2)c(Cl)c1`, the “activity change, negative = inhibition” value was -4.07%.

Turning to `O=C(O)c1cccc(NC(=O)c2cccc(S(=O)(=O)N3CCc4ccccc4C3)c2)c1`, the “activity change, negative = inhibition” value is -21.1%.

`O=C(O)c1cccc(NC(=O)c2cccc(S(=O)(=O)N3CCc4ccccc43)c2)c1`: the “activity change, negative = inhibition” value is -14.4%.

On to `O=C(Nc1c(Cl)cc(Cl)cc1-c1nc2ccccc2s1)c1ccc(Br)o1`, for which the “activity change, negative = inhibition” value is -2.74%.

Turning to `COc1cc(OC)cc(C(=O)Nc2ccccc2-c2nc3ccccc3s2)c1`, the “activity change, negative = inhibition” value was 1.62%.

`Cc1ccc(C(=O)O/N=C(\N)c2ccccn2)c(Cl)c1`: the Potency is 0.0919 µM (active).

In the case of `COc1ccc(CC(=O)Nc2ccc(-c3nc4ccccc4s3)c(C)c2)cc1`, the “activity change, negative = inhibition” value is -11.1%.

Consider `Cc1c(NC(=O)c2cccs2)cccc1-c1nc2ccccc2s1`, for which the Potency was 14.6 µM (active).
